# Screen size: about 63,000 compounds; about 1,100 (1.7%) were called active. This excerpt belongs to a sample that is enriched for actives. Measured potencies and affinities stand elsewhere. Unmarked numbers belong to inactive results.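 Rule for the calls: active = compounds whose percent cytotoxicity in the single-dose primary screen, scaled between solvent and toxic-drug controls, exceeds 50; inactive = the rest.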
# Experiment: viability loss of HPDE-C7K cells – cell-based, fluorescence, HTS, primary screen (AID 431);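 note: 0% = DMSO solvent wells and 100% = doxorubicin-treated wells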
# Details: HPDE-C7K KRASV12 cells, Alamar Blue viability, 48 h; at 10 µM; hits give high values
row,Structure (SMILES),cytotoxicity
1,N#Cc1cc(C(=O)c2cc(Br)ccc2O)cn(C2CC2)c1=O,10.6%
2,Cn1c(=O)c2c(nc(SCC(=O)O)n2Cc2cccc(C(F)(F)F)c2)n(C)c1=O,-7.6%
3,O=C1CC(C(F)(F)C(F)(F)C(F)(F)C(F)F)=Nc2ccccc2N1,-3.2%
4,COC(=O)c1cn(CC(=O)N2CCCCCC2)c2ccccc12,3.6%
5,CCc1cc(C)cc(OCCNC(=O)c2ncn[nH]2)c1,30%
6,CCC1S/C(=C(\C#N)C(=O)NCc2ccco2)N(c2ccc(F)cc2)C1=O (configuration not stated),-16.6%
7,COc1ccc(C2C(C(C)=O)=C(C)Nc3ncnn32)cc1OC (configuration not stated),-18.7%
8,COC(=O)CCC(=O)Oc1ccc(OC(=O)CCC(=O)OC)cc1,18.3%
9,COc1cccc(CNC(=O)C2CCN(Cc3cnn(-c4ccccc4)c3-n3cccc3)CC2)c1,5.5%
10,COc1ccc(-c2nnc3n2N=C(c2ccccc2)CS3)cc1OC,-3%
11,O=c1[nH]c2cc3c(cc2cc1CN(CCc1ccccc1)Cc1nnnn1C1CCCC1)OCCO3,-11.1%
12,O=S(=O)(Nc1ccc2c(c1)nc1n2CCN(Cc2ccccc2)C1)c1ccccc1,0.8%
13,CCNc1nc(NC(C)C)nc(N(C#N)CCOc2ccc(Cl)cc2Cl)n1,109% (active)
14,O=C(COc1cccc2cccnc12)Nc1nccs1,8.2%
15,O=C1c2cccnc2C(O)N1Cc1ccc(F)cc1 (configuration not stated),1.3%
16,CCCCn1c(NC(C)=O)c(C#N)c2nc3ccccc3nc21,-0.1%
17,CCCC(=O)n1nc(-c2ccco2)nc1SCc1ccccc1,2.3%
18,CCOC(=O)C1CCCN(S(=O)(=O)Cc2ccccc2)C1 (configuration not stated),-14.4%
19,O=C(CSc1nc(-c2ccc(F)cc2)cs1)NC(=O)NCc1ccco1,1%
20,COc1ccc(NS(=O)(=O)c2ccc(O)c(C(=O)OCC(=O)N3CC(C)OC(C)C3)c2)cc1 (configuration not stated),11.2%
21,COc1ccccc1Oc1nc2c(c(=O)n(Cc3ccccc3F)c(=O)n2C)n1C,18.8%
22,CC(C)c1nnc(NC(=O)CCS(=O)(=O)c2nc(-c3cccs3)cc(C(F)(F)F)n2)s1,43.6%
23,O=C(Nc1nccs1)C1CCN(S(=O)(=O)c2cccnc2)CC1,-8.7%
24,Cc1nc(SCc2c(F)cccc2Cl)c2c(=O)n(C)c(=O)n(C)c2n1,-12.8%

row,Structure (SMILES),cytotoxicity
1,CCOC(=O)c1ccc(NC(=O)CCc2nc(-c3ccccc3Cl)no2)cc1,76.1% (active)
2,Cn1c(=O)c2c(SCc3ccccn3)nc(-c3ccccc3)nc2n(C)c1=O,6.7%
3,Cn1c(=O)c2c(nc(Oc3ccc4c(c3)OCO4)n2Cc2ccc(Cl)cc2)n(C)c1=O,12.9%
4,COc1cc(S(=O)(=O)N(Cc2cccnc2)Cc2ccco2)ccc1-n1cnnn1,6.5%
5,O=C(Cn1nnc(-c2ccc3c(c2)OCO3)n1)NCc1ccco1,-12.9%
6,COc1ccc(C2/C(=C(/O)c3ccc(C)cc3)C(=O)C(=O)N2C)cc1 (configuration not stated),-6.1%
7,COCc1cc(=O)[nH]c(Nc2nc3ccc(C)cc3o2)n1,50.7% (active)
8,O=C(Nc1ccc(S(=O)(=O)NCCc2ccccc2)cc1)c1ccc(Br)o1,15.9%
9,Cn1c(=O)c(C(=O)NC2CCCCCCC2)c(O)c2ccccc21,13.6%
10,Cc1cc(C)c2c(CN3CCN(C/C=C/c4ccccc4)CC3)cc(=O)oc2c1,72.7% (active)
11,Fc1cc2ncn(Cc3ccccc3)c2cc1F,-20.3%
12,Cc1ccc2cc3c(N)c(C(=O)N4CCOCC4)sc3nc2c1,-10.3%
13,Cc1ccc(C(=O)Nc2ncc(Cc3ccccc3)s2)o1,51.3% (active)
14,Nc1nonc1C(=O)NCCNCc1cc(Br)ccc1OCc1ccc(F)cc1,54% (active)
15,N#Cc1c(/N=C/N2CCCC2)oc(-c2ccccc2)c1-c1ccccc1,15.9%
16,COc1ccc(N2CCN(Cc3cc(=O)oc4ccc(Cl)cc34)CC2)cc1,-1.6%
17,Cc1c(C(=O)OC2CCCCC2)[nH]c2c1C(=O)CC(C)(C)C2,3.6%
18,O=C(O)c1[nH]c2ccc(Cl)cc2c1CC(=O)N1CCN(c2ccccc2)CC1,8%
19,CCOC(=O)C1C(c2cccc(Cl)c2Cl)NC(=O)NC1(O)C(F)(F)F (configuration not stated),10.1%
20,O=C(NC1CCCCC1)N1CCCCCCC1,-4.9%
21,COc1cccc2sc(Nc3nnc(-c4ccccc4Cl)o3)nc12,31.7%
22,COC(=O)c1sc(NC(=O)COc2ccccc2OC)nc1C,-10.6%
23,COCCn1c(=S)[nH]c2cc(C(=O)N3CCN(c4ccccc4OC)CC3)ccc2c1=O,6.7%
